Experimental findings from PubChem BioAssay (EPA / NIEHS) are described below.

Assay [1] addresses human Retinoid X Receptor beta (RXRb), RXRB (gene 6257) (UniProt P28702). The assay is described as follows: ATG_RXRb_TRANS: Attagene TRANS-FACTORIAL HepG2 Assay for human Retinoid X Receptor beta (RXRb) (AID 2283013; active = hit-call score of the fitted dose curve at least 0.9, where 1 is the maximum). In outline:
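HepG2 cells transiently transfected with multiplexed reporter units driven by GAL4-UAS and exogenous chimeric NR-Gal4 proteins; treated 24 h. Reporter mRNA measured by RT-PCR, 6-FAM labelling and capillary electrophoresis; gain-of-signal fitted versus DMSO baseline.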

Assay [2] has as its target human Thyroid Receptor alpha (THRa1), THRA (gene 7067) (UniProt P10827). Nature of the assay: ATG_THRa1_TRANS: Attagene TRANS-FACTORIAL HepG2 Assay for human Thyroid Receptor alpha (THRa1) (AID 2283014; active = hit-call score of the fitted dose curve at least 0.9, where 1 is the maximum). In outline: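 HepG2 cells transiently transfected with multiplexed GAL4-UAS reporter units for exogenous chimeric THRa1-Gal4; reporter mRNA measured 24 h after dosing by RT-PCR, 6-FAM labelling, HpaI digestion and capillary electrophoresis. Gain-of-signal fitted versus DMSO baseline.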

Read-out in assay [3]: E-selectin (Homo sapiens) (UniProt P16581)
The assay is described as follows: BSK_3C_Eselectin: BioMAP Diversity Plus: 3C Assay for Eselectin Biomarker Activity (AID 2283015).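 Note: cell surface E-selectin protein quantified by ELISA 24 h after dosing.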 The note with it: primary human endothelial cells (HUVEC); actives raise or lower the signal. In outline:
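Primary human umbilical vein endothelial cells (3C system) were dosed with chemical and cell-surface E-selectin measured by ELISA 24 h later. Bidirectional curve fitting used DMSO as negative control and baseline.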

Read-out in assay [4]: Interleukin-1 alpha (IL1a), IL1A (gene 3552)
Nature of the assay: BSK_BE3C_IL1a: BioMAP Diversity Plus: BE3C Assay for Interleukin-1 alpha (IL1a) Biomarker Activity (AID 2283016). The note with it: primary human bronchial epithelial cells; actives raise or lower the signal. Summed up:
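Human primary bronchial epithelial cells (BE3C system) were dosed with compound and IL-1a measured by ELISA 24 h later. Activity was fitted bidirectionally against DMSO baseline; cytotoxicity was tracked in parallel cultures by SRB total-protein staining.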

Read-out in assay [5]: Monocyte Chemoattractant Protein-1 (MCP1), CCL2 (gene 6347)
The assay is described as follows: BSK_3C_MCP1: BioMAP Diversity Plus: 3C Assay for Monocyte Chemoattractant Protein-1 (MCP1) Biomarker Activity (AID 2283017). The note with it: primary human endothelial cells (HUVEC); actives raise or lower the signal. Summed up: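 Primary human umbilical vein endothelial cells (3C system) were exposed to test chemical for 24 h, after which MCP-1 was quantified by ELISA. Activity was fitted bidirectionally against DMSO as negative control and baseline.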

Read-out in assay [6]: Monocyte Chemoattractant Protein-1 (MCP1), CCL2 (gene 6347)
The assay is described as follows: BSK_4H_MCP1: BioMAP Diversity Plus: 4H Assay for Monocyte Chemoattractant Protein-1 (MCP1) Biomarker Activity (AID 2283018). The note with it: primary human endothelial cells (HUVEC); actives raise or lower the signal. In outline: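 Human umbilical vein endothelial cells (4H system) dosed with chemical; MCP-1 measured by ELISA 24 h after dosing. Bidirectional curve fitting against DMSO negative control as baseline; parallel SRB total-protein staining tracks overt cytotoxicity.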

Read-out in assay [7]: Human Leukocyte Antigen - DR isotype (HLADR), HLA-DRA (gene 3122)
The assay is described as follows: BSK_3C_HLADR: BioMAP Diversity Plus: 3C Assay for Human Leukocyte Antigen - DR isotype (HLADR) Biomarker Activity (AID 2283019).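 For outcome: ELISA of cell-surface HLA-DR on HUVEC 24 h after dosing.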 The note with it: primary human endothelial cells (HUVEC); actives raise or lower the signal. Summed up:
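Primary human umbilical vein endothelial cells (3C system) were dosed with compound and cell-surface HLA-DR was quantified by ELISA at 24 h. Activity was fitted bidirectionally against DMSO as negative control and baseline.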

Read-out in assay [8]: Interleukin-8 (IL8), CXCL8 (gene 3576)
The assay is described as follows: BSK_3C_IL8: BioMAP Diversity Plus: 3C Assay for Interleukin-8 (IL8) Biomarker Activity (AID 2283020). The note with it: primary human endothelial cells (HUVEC); actives raise or lower the signal. In outline: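 Primary human umbilical vein endothelial cells (3C system) were exposed to test chemical for 24 h, then IL-8 was quantified by ELISA. Responses were fitted bidirectionally against DMSO vehicle as baseline.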

Read-out in assay [9]: Monokine induced gamma interferon (MIG), CXCL9 (gene 4283)
The assay is described as follows: BSK_3C_MIG: BioMAP Diversity Plus: 3C Assay for Monokine induced gamma interferon (MIG) Biomarker Activity (AID 2283021).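 For AC50: MIG protein level measured by immunoassay in the treated endothelial cultures.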 The note with it: primary human endothelial cells (HUVEC); actives raise or lower the signal. In outline:
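Primary human umbilical vein endothelial cells in the 3C system were exposed to chemical for 24 h, after which MIG was quantified by ELISA. Activity was fitted bidirectionally against DMSO as negative control and baseline.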

Assay [10] deals with human Vitamin D Receptor (VDR), VDR (gene 7421) (UniProt P11473). Nature of the assay: ATG_VDR_TRANS: Attagene TRANS-FACTORIAL HepG2 Assay for human Vitamin D Receptor (VDR) (AID 2283022; active = hit-call score of the fitted dose curve at least 0.9, where 1 is the maximum). Summed up:
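HepG2 cells were transiently transfected with multiple GAL4-UAS reporter units, so signal reflects exogenous chimeric receptor-Gal4 activity. After 24 h compound exposure, reporter mRNA was measured by RT-PCR, fluorescent labelling and capillary electrophoresis, fitted for gain of signal versus DMSO.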

The nature of assay [11]: BSK_3C_SRB: Viability Assessment in the BioMAP Diversity Plus: 3C Assay (AID 2283023).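 Note: fitted both ways against DMSO so a hit may be signal rise or drop.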 The note with it: primary human endothelial cells (HUVEC). In outline: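 Primary human umbilical vein endothelial cells in the 3C system were read 24 h after compound dosing. Total protein was stained with 0.1% sulforhodamine B after 10% TCA fixation and read at 560 nm, with bidirectional fitting against DMSO as baseline.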

Read-out in assay [12]: Matrix Metallopeptidase 1 (MMP1), MMP1 (gene 4312)
The assay is described as follows: BSK_BE3C_MMP1: BioMAP Diversity Plus: BE3C Assay for Matrix Metallopeptidase 1 (MMP1) Biomarker Activity (AID 2283024). The note with it: primary human bronchial epithelial cells; actives raise or lower the signal. Summed up: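 Primary human bronchial epithelial cells were dosed with test chemicals, and MMP1 levels were measured by ELISA 24 h later. Data were fitted bidirectionally against DMSO as the negative control and activity baseline.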

Assay [13] in a line: BSK_3C_Vis: BioMAP Diversity Plus: 3C Assay for Morphology Visualization (AID 2283025).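 Note: fitted both ways so gain or loss versus DMSO counts.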 The note with it: primary human endothelial cells (HUVEC). Summed up:
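Human umbilical vein endothelial cells in the 3C system were imaged by light microscopy 24 h after chemical dosing to record cell morphology. Activity was fitted bidirectionally against DMSO as negative control and baseline; the endpoint serves as a background control.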

Read-out in assay [14]: Pselectin, SELP (gene 6403)
The assay is described as follows: BSK_4H_Pselectin: BioMAP Diversity Plus: 4H Assay for Pselectin Biomarker Activity (AID 2283026). The note with it: primary human endothelial cells (HUVEC); actives raise or lower the signal. In outline:
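Primary human umbilical vein endothelial cells were exposed to test chemical for 24 h, then cell-surface P-selectin was quantified by ELISA. Activity was fitted bidirectionally against DMSO as negative control and baseline.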

Assay [15] can be described thus: BSK_4H_SRB: Viability Assessment in the BioMAP Diversity Plus: 4H Assay (AID 2283027).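 For AC50: curves fitted both ways versus DMSO so AC50 may be loss or gain.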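 Note: cells exposed to compound for 24 h before staining.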 The note with it: primary human endothelial cells (HUVEC). Summed up: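 Human umbilical vein endothelial cells were dosed with chemical and, after 24 h, fixed with 10% TCA, stained with 0.1% sulforhodamine B, and read at 560 nm to give total protein as a cytotoxicity measure. Bidirectional fitting relative to DMSO control.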

Assay [16] in a line: BSK_BE3C_SRB: Viability Assessment in the BioMAP Diversity Plus: BE3C Assay (AID 2283028).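 For AC50: fitted both ways so AC50 may mark signal gain or loss versus DMSO.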 The note with it: primary human bronchial epithelial cells. Summed up:
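Human primary bronchial epithelial cells were exposed to test chemicals for 24 h. Total protein in parallel cultures was then measured by staining with 0.1% sulforhodamine B after 10% TCA fixation, with absorbance read at 560 nm. Activity was fitted bidirectionally against DMSO.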

Read-out in assay [17]: Thrombomodulin, THBD (gene 7056)
The assay is described as follows: BSK_3C_Thrombomodulin: BioMAP Diversity Plus: 3C Assay for Thrombomodulin Biomarker Activity (AID 2283029). The note with it: primary human endothelial cells (HUVEC); actives raise or lower the signal. Summed up: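 Primary human umbilical vein endothelial cells (3C system) were exposed to chemical for 24 h, then thrombomodulin levels were measured by ELISA. Activity was fitted bidirectionally against the DMSO negative control as baseline.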

Read-out in assay [18]: Urokinase-type plasminogen activator receptor (uPAR), PLAUR (gene 5329)
Nature of the assay: BSK_4H_uPAR: BioMAP Diversity Plus: 4H Assay for Urokinase-type plasminogen activator receptor (uPAR) Biomarker Activity (AID 2283030). The note with it: primary human endothelial cells (HUVEC); actives raise or lower the signal. Summed up:
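Primary human umbilical vein endothelial cells were exposed to chemical for 24 h before cell-surface uPAR was quantified by ELISA. Activity was fitted bidirectionally against the DMSO negative control baseline.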

In assay [19] the target is Retinoic acid receptor RXR-alpha (Homo sapiens) (UniProt P19793). The assay is described as follows: ATG_RXRa_TRANS: Attagene TRANS-FACTORIAL HepG2 Assay for human Retinoid X Receptor alpha (RXRa) (AID 2283012; active = hit-call score of the fitted dose curve at least 0.9, where 1 is the maximum). Summed up:
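HepG2 cells transiently transfected with multiplexed GAL4-UAS reporter units and chimeric NR-GAL4 fusions, dosed 24 h. Reporter mRNA measured by RT-PCR, FAM labelling, HpaI digestion and capillary electrophoresis; gain-of-signal fitted relative to DMSO baseline.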

The structures appear in SMILES notation. Results filed as inconclusive are left out. Calls of active or inactive are those of the source. Rule for the calls, unless noted: active = hit-call score of the fitted dose curve at least 0.9, where 1 is the maximum; inactive = score below 0.9.

Retinoic acid receptor RXR-alpha (Homo sapiens), sequence (P19793 whole entry, looked up, the tested form may be a part): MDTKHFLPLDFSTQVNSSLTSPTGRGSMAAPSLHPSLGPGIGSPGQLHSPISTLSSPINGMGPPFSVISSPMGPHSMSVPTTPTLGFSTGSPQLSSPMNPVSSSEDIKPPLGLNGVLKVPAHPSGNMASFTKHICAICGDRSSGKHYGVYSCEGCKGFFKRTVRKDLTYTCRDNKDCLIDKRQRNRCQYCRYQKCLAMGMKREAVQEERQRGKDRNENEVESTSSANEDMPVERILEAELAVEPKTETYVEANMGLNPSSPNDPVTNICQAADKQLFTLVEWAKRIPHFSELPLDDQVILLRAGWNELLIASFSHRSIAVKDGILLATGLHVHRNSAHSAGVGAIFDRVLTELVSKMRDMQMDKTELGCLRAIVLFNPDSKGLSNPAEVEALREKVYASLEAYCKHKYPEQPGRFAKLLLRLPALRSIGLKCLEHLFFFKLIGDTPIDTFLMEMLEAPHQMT
human Retinoid X Receptor beta (RXRb), RXRB (gene 6257), sequence (P28702 whole entry, looked up, the tested form may be a part): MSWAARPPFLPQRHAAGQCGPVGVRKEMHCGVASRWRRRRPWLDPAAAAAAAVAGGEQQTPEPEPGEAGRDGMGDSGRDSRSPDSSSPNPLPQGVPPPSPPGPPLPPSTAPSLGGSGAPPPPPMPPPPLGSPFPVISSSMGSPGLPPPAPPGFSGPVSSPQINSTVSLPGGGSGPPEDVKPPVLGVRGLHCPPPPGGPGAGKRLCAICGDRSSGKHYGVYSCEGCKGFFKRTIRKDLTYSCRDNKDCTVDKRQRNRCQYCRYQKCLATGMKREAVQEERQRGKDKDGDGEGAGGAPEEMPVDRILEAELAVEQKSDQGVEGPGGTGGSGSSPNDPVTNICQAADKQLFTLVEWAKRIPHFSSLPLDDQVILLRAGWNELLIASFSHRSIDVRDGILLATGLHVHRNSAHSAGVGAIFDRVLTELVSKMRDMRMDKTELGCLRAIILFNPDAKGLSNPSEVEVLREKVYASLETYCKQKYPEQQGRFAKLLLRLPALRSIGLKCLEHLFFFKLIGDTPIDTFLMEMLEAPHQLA
human Vitamin D Receptor (VDR), VDR (gene 7421), sequence (P11473 whole entry, looked up, the tested form may be a part): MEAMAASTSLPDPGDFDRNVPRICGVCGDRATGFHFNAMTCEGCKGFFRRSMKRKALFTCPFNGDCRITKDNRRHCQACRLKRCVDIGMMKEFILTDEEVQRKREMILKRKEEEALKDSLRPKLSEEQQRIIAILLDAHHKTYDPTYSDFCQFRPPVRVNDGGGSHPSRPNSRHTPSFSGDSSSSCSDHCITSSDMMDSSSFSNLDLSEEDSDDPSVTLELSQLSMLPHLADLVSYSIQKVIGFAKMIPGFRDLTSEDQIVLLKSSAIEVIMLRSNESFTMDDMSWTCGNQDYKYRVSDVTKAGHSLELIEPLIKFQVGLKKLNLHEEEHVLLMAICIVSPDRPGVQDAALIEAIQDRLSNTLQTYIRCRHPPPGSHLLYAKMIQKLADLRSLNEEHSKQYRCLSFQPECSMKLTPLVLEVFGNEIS
human Thyroid Receptor alpha (THRa1), THRA (gene 7067), sequence (P10827 whole entry, looked up, the tested form may be a part): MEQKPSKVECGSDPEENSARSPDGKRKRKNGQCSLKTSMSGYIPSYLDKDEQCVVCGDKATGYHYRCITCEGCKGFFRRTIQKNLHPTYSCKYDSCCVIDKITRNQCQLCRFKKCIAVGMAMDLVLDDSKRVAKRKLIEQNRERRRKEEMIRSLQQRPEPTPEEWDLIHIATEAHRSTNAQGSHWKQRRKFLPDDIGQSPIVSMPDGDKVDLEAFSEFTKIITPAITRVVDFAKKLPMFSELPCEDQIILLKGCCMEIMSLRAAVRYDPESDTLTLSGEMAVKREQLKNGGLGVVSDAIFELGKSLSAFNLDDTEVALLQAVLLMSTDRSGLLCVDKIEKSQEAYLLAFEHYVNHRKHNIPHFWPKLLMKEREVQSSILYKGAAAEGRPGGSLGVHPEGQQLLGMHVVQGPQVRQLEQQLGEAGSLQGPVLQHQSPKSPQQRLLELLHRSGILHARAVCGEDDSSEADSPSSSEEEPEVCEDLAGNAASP
E-selectin (Homo sapiens), sequence (P16581 whole entry, looked up): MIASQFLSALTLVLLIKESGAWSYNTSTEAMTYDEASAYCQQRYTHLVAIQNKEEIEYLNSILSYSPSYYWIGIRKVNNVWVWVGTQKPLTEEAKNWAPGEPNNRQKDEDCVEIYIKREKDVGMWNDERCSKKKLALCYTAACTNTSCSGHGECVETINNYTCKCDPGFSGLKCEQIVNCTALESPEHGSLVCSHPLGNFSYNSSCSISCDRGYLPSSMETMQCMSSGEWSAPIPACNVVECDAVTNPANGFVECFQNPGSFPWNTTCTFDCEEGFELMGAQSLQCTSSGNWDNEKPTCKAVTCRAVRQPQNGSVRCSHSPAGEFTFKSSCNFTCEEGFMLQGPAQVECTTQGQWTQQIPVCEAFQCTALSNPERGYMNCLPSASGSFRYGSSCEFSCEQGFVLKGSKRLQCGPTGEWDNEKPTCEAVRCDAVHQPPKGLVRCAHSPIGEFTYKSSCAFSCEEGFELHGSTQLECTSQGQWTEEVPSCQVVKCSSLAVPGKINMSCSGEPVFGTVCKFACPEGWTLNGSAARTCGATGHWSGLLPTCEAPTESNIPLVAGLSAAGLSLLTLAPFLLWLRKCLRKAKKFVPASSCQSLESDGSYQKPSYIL

On to `OC(Cn1cncn1)(Cn1cncn1)c1ccc(F)cc1F`, for which the call in assay [1], in assay [2], in assay [3], in assay [4], in [5] and in [6] was inactive. In addition, the result in assay [7], in [8], in assay [9], in assay [10], in assay [11] and in [12] was inactive. For the same compound, the result in assay [13], in [14], in assay [15], in [16], in assay [17] and in assay [18] was inactive.
`NC(=O)N1c2ccccc2C=Cc2ccccc21`: the result in [19], in assay [2], in [4], in [6], in assay [7] and in assay [8] was inactive. The outcome in [9], in assay [11], in assay [12], in [13], in [14] and in assay [15] was inactive. Also, the result in [16], in assay [17] and in [18] was inactive.
As for `O=C(O)c1cccc(C(=O)O)c1`, the outcome in [19], in assay [2], in assay [3], in assay [4], in assay [6] and in assay [7] was inactive. In addition, the outcome in assay [8], in [9], in assay [11], in assay [12], in [13] and in assay [14] was inactive. The result in assay [15], in [16], in [17] and in assay [18] was inactive.
Regarding `C=CCc1cc(S(=O)(=O)c2ccc(O)c(CC=C)c2)ccc1O`, the compound was classed as inactive in [19], in assay [2], in assay [6], in [10] and in [17]. Further, the AC50 – broadly, the concentration at which the activity in the assay is half-maximal – in assay [4] is 21.1 µM (active); in assay [7] it was 16.3 µM (active); in assay [8], 12.4 µM (active); in [9], 34.8 µM (active); in assay [11], 23.8 µM (active); in assay [12], 30.5 µM (active). Further, the concentration at half-maximal activity (AC50) was 37.5 µM (active) in assay [13]; 33.8 µM (active) in [14]; 20 µM (active) in [15]; 15.8 µM (active) in assay [16]; 13.9 µM (active) in assay [18].
Regarding `Nc1ccn([C@@H]2O[C@H](CO)[C@@H](O)[C@@H]2O)c(=O)n1`, the result in assay [1], in assay [4], in assay [6], in assay [7], in assay [8] and in [9] was inactive. Also, the call in assay [10], in [12], in assay [14], in assay [15], in assay [16] and in assay [17] was inactive. For the same compound, the concentration at half-maximal activity (AC50) is 7.44 µM (active) in [11], 39 µM (active) in assay [13] and 4.93 µM (active) in assay [18].
Take `CC(C)c1nnc2ccc(-c3ocnc3-c3cc(F)ccc3F)cn12`: the outcome in [19], in [1], in [4], in [6], in [9] and in assay [10] was inactive. The result in assay [13], in assay [14], in assay [15], in [16] and in [18] was inactive. For the same compound, the AC50 in assay [5] was 1 µM (active); in assay [7], 0.833 µM (active); in assay [8], 0.148 µM (active); in [11] it was 0.61 µM (active); in assay [12] it was 1.05 µM (active); in assay [17], 0.451 µM (active).
